GSH fluor = compound fluoresces at 488/530 nm on GSH beads. GSH beads flow cytometry, compound fluorescence 488/530 nm; active compounds read high. fluorescence (KMESF) at 10 µM. 0.25% of 190,000 active; in the data active means fluorescence above about 89;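 further: glutathione beads carrying GST-tagged Bcl family fusion proteins plus one bare bead set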
RGS16-Gao HTS = regulators of human RGS16-Galphao interaction. bead-based flow cytometry RGS16-Galphao binding, fluorescence; actives lie on both sides. 0.38% of 220,000 active. binding response (% of control), % at 10 µM. O15492+P09471;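 further: Galphao activated by GDP with aluminum fluoride before binding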
Target sequence (O15492 whole entry, looked up): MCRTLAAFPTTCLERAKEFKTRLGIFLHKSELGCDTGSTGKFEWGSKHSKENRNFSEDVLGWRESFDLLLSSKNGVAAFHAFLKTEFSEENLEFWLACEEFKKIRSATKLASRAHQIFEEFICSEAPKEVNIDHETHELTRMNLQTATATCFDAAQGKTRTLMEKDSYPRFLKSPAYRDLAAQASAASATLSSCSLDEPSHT
Target sequence (P09471 whole entry, looked up): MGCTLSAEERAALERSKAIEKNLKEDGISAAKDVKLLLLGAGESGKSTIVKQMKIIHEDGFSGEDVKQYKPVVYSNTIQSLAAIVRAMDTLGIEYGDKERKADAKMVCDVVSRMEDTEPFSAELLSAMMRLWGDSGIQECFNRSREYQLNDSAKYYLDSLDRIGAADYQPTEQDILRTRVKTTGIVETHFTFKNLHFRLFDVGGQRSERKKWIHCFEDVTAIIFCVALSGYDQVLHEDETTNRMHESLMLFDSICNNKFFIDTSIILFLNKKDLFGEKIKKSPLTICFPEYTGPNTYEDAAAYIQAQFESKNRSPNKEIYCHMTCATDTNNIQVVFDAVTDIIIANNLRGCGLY
RGS4-Gao reg = human RGS4-Galphao interaction regulation. binding response (% of control), % at 10 µM. 0.33% of 220,000 active. Multiplexed bead flow cytometry, RGS4-Galphao binding; actives lie on both sides. P09471. AID 1415; in the data active means binding response below about 49% or above about 150%; inactive means in between;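 further: fluorescent Galphao activated with aluminum fluoride binding bead-coupled RGS4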
Target sequence (P09471 whole entry, looked up): as above
RGS7-Gao = regulators of human RGS7-Galphao interaction. P09471. Multiplexed bead flow cytometry, RGS7-Galphao binding; actives lie on both sides. binding response (% of control), % at 10 µM. 0.35% of 220,000 active. AID 1439; in the data active means binding response below about 49% or above about 150%; inconclusive means no clear call, values can overlap the other calls; inactive means in between;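 further: fluorescent Galphao held in activated GDP-AlF4 state binding bead-coupled RGS7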
RGS8-Gao = human RGS8-Galphao interaction regulation | AID 1423 | 0.34% of 220,000 active | P09471 | multiplexed bead flow cytometry, RGS8-Galphao binding; actives lie on both sides | response (percent of control binding), % at 10 µM; in the data active means response below about 60% or above about 140%; inactive means in between;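 further: Galphao activated as the GDP aluminium fluoride complex binding bead-coupled RGS8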
Avidin bead fluor = compound fluoresces at 488/530 nm on avidin beads; 0.38% of 220,000 active; fluorescence (KMESF) at 10 µM; AID 1775; compound fluorescence 488/530 nm, flow cytometry; active compounds read high; in the data active means fluorescence above about 47
RGS4-Gao HTS = RGS4-Galphao interaction regulator (human) | 99% of 1,600 active | multiplexed bead flow cytometry, RGS–Galpha-o binding | shares compounds with RGS16-Gao HTS | RGS4–Galpha-o binding response, % at 10 µM;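 further: fluorescently labeled Galpha-o bound to GDP with aluminium fluoride binding biotinylated RGS beads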
Avidin counter = interferes with biotinylated probe binding to avidin beads. shares compounds with RGS16-Gao HTS. streptavidin beads, fluorescein-biotin binding, flow cytometry. inhibition, % at 10 µM. 1,700 tested, under 10 active;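 active means inhibition above 50%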;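 further: median green fluorescence of gated singlet beads compared with DMSO control wells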
RGS8-Gao single = RGS8-Galphao interaction regulation, single point confirmation; binding response (% of control), % at 10 µM; shares compounds with RGS16-Gao HTS; 3% of 1,700 active; AID 1836; bead-based flow cytometry RGS8-Galphao binding, fluorescence; actives lie on both sides; in the data active means binding response below about 72% or above about 130%; inactive means in between;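 further: Galphao activated as GDP AlF4 complex before binding bead RGS8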
RGS7-Gao single = confirmation of regulators of human RGS7-Galphao interaction; bead-based flow cytometry RGS7-Galphao binding; actives lie on both sides; shares compounds with RGS16-Gao HTS; 7.8% of 1,700 active; response (percent of control binding), % at 10 µM; in the data active means response below about 75% or above about 130%; inactive means in between;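 further: fluorescent Galphao activated with GDP and aluminum fluoride binding bead-coupled RGS7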
RGS16-Gao single = confirmation of regulators of human RGS16-Galphao interaction; response (% of control binding), % at 10 µM; shares compounds with RGS16-Gao HTS; bead-based flow cytometry, RGS16-Galphao binding; actives lie on both sides; 4% of 1,700 active; in the data active means response below about 74% or above about 130%; inactive means in between;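 further: Galphao activated as the GDP aluminium fluoride complex binding bead-coupled RGS16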
RGS4-Gao single = RGS4-Galphao interaction regulation, single point confirmation | shares compounds with RGS16-Gao HTS | RGS4-Galphao binding, multiplexed bead flow cytometry; actives lie on both sides | binding response (% of control), % at 10 µM | 4% of 1,700 active; in the data active means binding response below about 74% or above about 130%; inactive means in between
RGS19-Gao single = RGS19-Galphao interaction regulation, single point confirmation; shares compounds with RGS16-Gao HTS; bead-based flow cytometry RGS19-Galphao binding; actives lie on both sides; response (percent of control binding), % at 10 µM; 5% of 1,700 active; in the data active means response below about 50% or above about 160%; inactive means in between
Numbers stand for hits; - = inactive; ? = inconclusive; . = no result shown; [ ] = another dose, or the depositor's remark. Sampled rows, rich in hits. Any-hit rate of the full collection: about 1.2%. Unless noted, how the calls were made is not given here.

SMILES | GSH fluor | RGS16-Gao HTS | RGS4-Gao reg | RGS7-Gao | RGS8-Gao | Avidin bead fluor | Avidin counter | RGS8-Gao single | RGS7-Gao single | RGS16-Gao single | RGS4-Gao single | RGS19-Gao single | others
O=C(Nc1cccnc1)c1ccc2c(c1)C(=O)N(CC1CCCO1)C2=O (stereo not given) | - | - | - | - | - | - | . | . | . | . | . | .
COc1ccccc1CNC(=O)/C=C/c1ccc(S(=O)(=O)N2CCOCC2)cc1 | - | - | - | - | - | - | . | . | . | . | . | .
COc1ccc(-c2cnnc(N/N=C/C(C)=C/c3ccccc3)n2)cc1 | - | - | - | - | - | - | . | . | . | . | . | .
O=C(COC(=O)Cn1cnc2ccccc21)NCc1ccc(F)cc1 | - | - | - | ? | - | - | . | . | . | . | . | .
CSc1nncc(/C(C)=N/O)n1 | - | - | - | - | - | - | . | . | . | . | . | .
CCOc1cc(/C=N\NC(=O)CN2CCOCC2)ccc1OCc1ccc(F)cc1 | - | - | - | - | - | - | . | . | . | . | . | .
CC1CC2=C(C(=O)O1)C(C)Nc1ccccc1N2 (stereo not given) | - | 22 | - | - | - | - | - | - | - | - | - | - | RGS4-Gao HTS=86
CCOC(=O)C1CCCN(C(=O)c2cc(-c3ccc(F)cc3)nc3ccccc23)C1 (stereo not given) | - | - | - | - | - | - | . | . | . | . | . | .
CC(C)CC(=O)/C(=C\c1ccc(Cl)cc1Cl)n1cncn1 | - | - | 47.8 | - | 42.1 | - | - | - | - | - | - | -
CCN(CCCNC(=O)CN(C)S(=O)(=O)c1cccc2nsnc12)c1cccc(C)c1 | - | . | . | . | . | . | - | - | - | - | - | -
O=C(CN1CCN(C(=O)c2ccco2)CC1)Nc1ccc2c(c1)OCCO2 | - | - | - | 178[activator] | - | 223 | - | - | - | - | - | - | RGS4-Gao HTS=122
CCN(CC)CCOC(=O)c1ccc(NC(=O)CNC(=O)C2CCCCC2)cc1 | - | - | - | - | - | - | . | . | . | . | . | .
CCOc1cc(/C=N/O)ccc1OCc1ccc([N+](=O)[O-])cc1 | - | - | - | - | - | - | . | . | . | . | . | .
COCCN1C(=O)c2ccccc2C(C(=O)NCCCN2CCCC2)C1c1c[nH]c2ccccc12 (stereo not given) | - | - | 38.4 | 33.5 | 41.6 | - | - | - | - | - | - | -
COc1ccc(OC)c(S(=O)(=O)N2CCC(C(=O)NCCc3ccc(OC)c(OC)c3)CC2)c1 | - | . | . | . | . | . | - | - | - | - | - | -
CCn1c(Cc2ccccc2)nnc1SCC(=O)Nc1ccc(C)cc1 | - | - | - | - | - | - | . | . | . | . | . | .
CCCN(CCC)c1nc(C#N)nc(N(CCC)CCC)n1 | - | - | - | - | 48 | - | - | - | - | - | - | - | RGS4-Gao HTS=96
O=c1[nH]c2ccc([N+](=O)[O-])cc2nc1/C=C(\O)c1ccccc1 | . | - | - | ? | - | - | . | . | . | . | . | .
Cc1cc(C)cc(NC(=O)N2CCCN(Cc3c(F)cccc3Cl)CC2)c1 | . | - | - | ? | - | - | . | . | . | . | . | .
COc1ccc(C(=O)CCC(=O)Nc2cccc(Cl)c2)cc1 | - | - | - | - | - | - | . | . | . | . | . | .
COC(=O)c1cc(NC(=O)c2cc(-c3ccccc3Cl)oc2C(F)(F)F)ccc1N1CCOCC1 | . | - | - | ? | - | - | . | . | . | . | . | .
CC(C)CNC(=O)c1ccc(COc2ccc(Cl)cc2Cl)o1 | - | - | - | 49 | 60 | - | - | - | - | - | - | - | RGS4-Gao HTS=52
Cc1nc2ccccc2nc(C)c1=NOCc1ccccc1Cl | - | - | - | - | - | - | . | . | . | . | . | .
Cc1cc(NC(=O)CSc2nnc(-c3ccco3)o2)no1 | - | . | - | - | - | . | - | - | - | - | - | -
Cc1nc(C(F)(F)F)ccc1C(=O)N1CCCCC1 | . | 5.8 | 3.0 | ? | 31 | - | - | - | - | - | - | -
SMILES | GSH fluor | RGS16-Gao HTS | RGS4-Gao reg | RGS7-Gao | RGS8-Gao | Avidin bead fluor | Avidin counter | RGS8-Gao single | RGS7-Gao single | RGS16-Gao single | RGS4-Gao single | RGS19-Gao single | others
NCC(c1ccccc1)(c1ccccc1)c1ccccc1 | - | 24 | - | - | - | - | - | - | - | - | - | - | RGS4-Gao HTS=98
CCOC(=O)C1=C(N)OC2=C(C(=O)CCC2)C1c1ccccc1OC (stereo not given) | - | - | - | - | - | - | . | . | . | . | . | .
COc1cccc(NC(=O)N2CCCC2C(=O)NCc2ccccc2)c1 (stereo not given) | - | - | - | - | - | - | . | . | . | . | . | .
O=C(CCC1CCCN(C(=O)c2cncs2)C1)NCc1ccc(F)c(F)c1 (stereo not given) | - | - | - | 231.3[activator] | - | 220 | - | - | - | - | - | - | RGS4-Gao HTS=108.8
CCOc1ccc(NC(=O)N(CCC(C)C)C2CCN(C(C)=O)CC2)cc1 | - | - | - | - | 153[activator] | - | - | - | - | - | - | - | RGS4-Gao HTS=127
O=C(NCC1CCS(=O)(=O)C1)Oc1ccccc1 (stereo not given) | - | 291[activator] | - | - | - | - | - | - | - | - | - | - | RGS4-Gao HTS=108
COCCNC(=S)NC(=O)CC12CC3CC(CC(C3)C1)C2 | - | - | - | - | - | - | . | . | . | . | . | .
Cc1ccc(C)c(NC(=O)CSc2nnc(-c3ccccc3)n2N)c1 | - | - | - | - | 141[activator] | - | - | - | - | - | - | - | RGS4-Gao HTS=119
Cc1ccc(-c2nn[nH]n2)cc1Cl | . | - | - | ? | - | - | . | . | . | . | . | .
O=C(CCC(=O)NNC(=O)c1ccccc1[N+](=O)[O-])NCc1ccccc1 | - | - | - | - | - | - | . | . | . | . | . | .
COc1cc(C(=O)NCC(c2cccs2)N(C)C)cc(Cl)c1OC(C)C (stereo not given) | - | 211[activator] | - | - | - | - | - | - | - | - | - | - | RGS4-Gao HTS=116
COc1ccc(S(=O)(=O)Nc2nc3ccccc3s2)cc1 | - | - | - | - | - | - | . | . | . | . | . | .
Nc1cccc(S(=O)(=O)NC2=NCCC2)c1 | - | - | - | - | 149[activator] | - | . | . | . | . | . | . | RGS4-Gao HTS=119
O=C1CC(SC(=Nc2ccccc2)Nc2ccccc2)C(=O)N1c1ccc(Cl)cc1 (stereo not given) | - | - | - | - | - | - | . | . | . | . | . | .
